Reference: PubChem BioAssay (NCI)
This is part of a sample that, as a whole, favours compounds with a hit. Of some 79,000 tested, about 15% had one in any assay. Calls of active or inactive are those of the source. No stated cut-off is given here; in the data, active means growth inhibition above about 70%; inactive means the rest.

What was measured:
[1] = NCI Yeast Anticancer Drug Screen. Data for the wt1 strain (AID 149);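 further: 0% = growth of vehicle-treated wt1 cultures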; settings: S. cerevisiae wt1 strain (SPY 50644) growth inhibition, stronger effect = higher value
Summary of the method: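 Measured: growth of wt1 yeast under compound versus vehicle treatment, reported as inhibition.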

[2] = NCI Yeast Anticancer Drug Screen. Data for the rad50EPP+ strain (AID 151);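 further: 0% = growth of vehicle-treated control cultures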; settings: S. cerevisiae rad50 mutant strain, stronger effect = higher value
Summary of the method: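 Compounds were applied to the rad50EPP+ yeast strain, which bears a defined DNA repair alteration, and growth inhibition was determined relative to vehicle-treated cultures.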

[3] = NCI Yeast Anticancer Drug Screen. Data for the rad50 strain (AID 155);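 further: 0% = growth of vehicle-only cultures of the same strain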; settings: S. cerevisiae rad50 strain growth inhibition, stronger effect = higher value
Summary of the method: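 Growth of the mutant yeast was measured after compound exposure and referenced to vehicle-treated cultures.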

[4] = NCI Yeast Anticancer Drug Screen. Data for the mec2-1 strain (AID 157); settings: S. cerevisiae mec2-1 strain, stronger effect = higher value
Summary of the method: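 Strain: mec2-1 (DNA repair/cell cycle alteration). Compound exposure, then growth measured; inhibition expressed relative to vehicle.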

[5] = NCI Yeast Anticancer Drug Screen. Data for the rad14 strain (AID 159);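 further: 0% = growth of vehicle-treated control cultures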; settings: S. cerevisiae rad14 strain growth inhibition, stronger effect = higher value
Summary of the method: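 Here, inhibition of yeast growth was measured after compound exposure, using a strain with a genetic defect in DNA damage repair and vehicle-treated cultures as the reference.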

[6] = NCI Yeast Anticancer Drug Screen. Data for the sgs1 mgt1 strain (AID 161);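 further: 0% = growth of cultures given vehicle only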; settings: S. cerevisiae sgs1 mgt1 strain, stronger effect = higher value
Summary of the method: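 Test agents were incubated with a DNA-repair-mutant yeast strain. Growth was then read and compared against vehicle-treated controls.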

[7] = NCI Yeast Anticancer Drug Screen. Data for the CLN2oe strain (AID 163);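 further: 0% = growth of vehicle-only control cultures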; settings: S. cerevisiae CLN2oe strain, stronger effect = higher value
Summary of the method: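 Growth of a genetically modified yeast strain is measured after compound exposure and compared with cultures given vehicle alone.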

[8] = NCI Yeast Anticancer Drug Screen. Data for the cln2 rad14 strain (AID 165);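 further: 0% = growth equal to vehicle treated cultures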; settings: S. cerevisiae cln2 rad14 strain, stronger effect = higher value
Summary of the method: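 Compounds are applied to the cln2 rad14 yeast strain, and growth is then compared with that of vehicle-treated cultures to give inhibition.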

[9] = NCI Yeast Anticancer Drug Screen. Data for the bub3 strain (AID 167); settings: S. cerevisiae bub3 mutant strain, stronger effect = higher value
Summary of the method: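 Whole-cell yeast assay. The mutant strain was incubated with compounds, and growth inhibition was determined by comparison with vehicle-treated cells.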

[10] = NCI Yeast Anticancer Drug Screen. Data for the wt2 strain (AID 169);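 further: 0% = growth of vehicle-treated yeast cultures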; settings: S. cerevisiae wt2 strain growth inhibition, stronger effect = higher value
Summary of the method: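 This strain belongs to a panel of yeast strains with defined genetic alterations in DNA damage repair or cell cycle control. Compounds are applied, and growth inhibition is measured against vehicle-treated cultures.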

[11] = NCI Yeast Anticancer Drug Screen. Data for the mlh1 strain (AID 171);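 further: 0% = growth of vehicle-treated control cultures of the same strain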; settings: S. cerevisiae mlh1 strain growth inhibition, stronger effect = higher value
Summary of the method: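 Growth of the mutant yeast strain after compound exposure, expressed as inhibition relative to vehicle-only controls.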

[12] = NCI Yeast Anticancer Drug Screen. Data for the sgs1 strain (AID 173);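 further: 0% = growth of vehicle-only control cultures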; settings: S. cerevisiae sgs1 mutant, stronger effect = higher value
Summary of the method: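 Growth of a yeast strain bearing a defined genetic alteration is measured after compound treatment. Inhibition is expressed relative to vehicle-only controls.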

[13] = NCI Yeast Anticancer Drug Screen. Data for the mlh1 rad18 strain (AID 175); settings: S. cerevisiae mlh1 rad18 strain growth inhibition, stronger effect = higher value
Summary of the method: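 Read-out is yeast growth inhibition, calculated against vehicle-only controls. The compound was applied to a strain engineered with DNA damage repair alterations.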

[14] = NCI Yeast Anticancer Drug Screen. Data for the rad18 strain (AID 177); settings: S. cerevisiae rad18 mutant growth inhibition, stronger effect = higher value
Summary of the method: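 Growth of the mutant yeast strain after compound exposure, normalised to vehicle-only cultures.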

[15] = at 5.0 µM (retest, dose inferred, filed as 0.5)
[16] = at 50.0 µM (retest, dose inferred, filed as 5.0)

Measured: growth inhibition

Oc1ccc(Cc2nccc3cc(O)c(O)cc23)cc1O
active: [4]; [16] 73% | [4]; at 100.0 µM 77% | [9]; at 100.0 µM 79% | [10]; at 100.0 µM 70% | [12]; at 100.0 µM 73%
inactive: [1]; at 1.2 µM -9% | [1]; at 3.7 µM 2% | [1]; at 11.0 µM 3% | [1]; at 33.0 µM 19% | [1]; at 100.0 µM 66% | [2]; at 1.2 µM 16% | [2]; at 3.7 µM 31% | [2]; at 11.0 µM 22% | [2]; at 33.0 µM 24% | [2]; at 100.0 µM 33% | [3]; at 1.2 µM 3% | [3]; at 3.7 µM -6% | [3]; [15] 47% | [3]; at 11.0 µM 7% | [3]; at 33.0 µM 11% | [3]; [16] 66% | [3]; at 50.0 µM 48.9% | [3]; at 100.0 µM 28% | [4]; at 1.2 µM 21% | [4]; at 3.7 µM 28% | [4]; [15] 46% | [4]; at 11.0 µM 33% | [4]; at 33.0 µM 47% | [4]; at 50.0 µM -25.4% | [5]; at 1.2 µM 0% | [5]; at 3.7 µM 14% | [5]; at 11.0 µM 10% | [5]; at 33.0 µM 22% | [5]; at 100.0 µM 51% | [6]; [15] -1% | [6]; [16] 35% | [6]; at 50.0 µM 16.4% | [7]; at 1.2 µM 14% | [7]; at 3.7 µM 11% | [7]; at 11.0 µM 24% | [7]; at 33.0 µM 27% | [7]; at 100.0 µM 55% | [8]; [15] 43% | [8]; [16] 63% | [8]; at 50.0 µM -42.5% | [9]; at 1.2 µM 34% | [9]; at 3.7 µM 46% | [9]; [15] 20% | [9]; at 11.0 µM 57% | [9]; at 33.0 µM 68% | [9]; [16] 59% | [9]; at 50.0 µM 28.6% | [10]; at 1.2 µM -9% | [10]; at 3.7 µM 16% | [10]; at 11.0 µM 31% | [10]; at 33.0 µM 41% | [11]; at 1.2 µM -2% | [11]; at 3.7 µM 11% | [11]; at 11.0 µM 18% | [11]; at 33.0 µM 32% | [11]; at 100.0 µM 65% | [12]; at 1.2 µM 40% | [12]; at 3.7 µM 37% | [12]; at 11.0 µM 42% | [12]; at 33.0 µM 52% | [13]; [15] 33% | [13]; [16] 66% | [13]; at 50.0 µM 53.1% | [14]; at 1.2 µM -10% | [14]; at 3.7 µM 4% | [14]; at 11.0 µM 14% | [14]; at 33.0 µM 5% | [14]; at 100.0 µM 14%

COc1ccc(/C(=N/O)c2ccccc2C2=Nc3ccccc3C(NCc3ccccc3)O2)cc1C (stereo unspecified)
active: [1]; at 100.0 µM 89% | [2]; at 100.0 µM 82% | [3]; [16] 95% | [3]; at 50.0 µM 94.9% | [3]; at 100.0 µM 94% | [4]; at 50.0 µM 92.6% | [4]; at 100.0 µM 96% | [5]; at 100.0 µM 96% | [6]; [16] 85% | [6]; at 50.0 µM 95.8% | [7]; at 100.0 µM 94% | [8]; at 50.0 µM 83% | [9]; [16] 93% | [9]; at 50.0 µM 94.8% | [9]; at 100.0 µM 95% | [10]; at 100.0 µM 96% | [11]; at 100.0 µM 96% | [12]; at 100.0 µM 95% | [13]; [16] 93% | [13]; at 50.0 µM 94.2% | [14]; at 100.0 µM 94%
inactive: [1]; at 1.2 µM -1% | [1]; at 3.7 µM -2% | [1]; at 11.0 µM 1% | [1]; at 33.0 µM 17% | [2]; at 1.2 µM 3% | [2]; at 3.7 µM 1% | [2]; at 11.0 µM 15% | [2]; at 33.0 µM 49% | [3]; at 1.2 µM 1% | [3]; at 3.7 µM 3% | [3]; [15] 2% | [3]; at 11.0 µM 11% | [3]; at 33.0 µM 59% | [4]; at 1.2 µM -2% | [4]; at 3.7 µM 0% | [4]; [15] -4% | [4]; at 11.0 µM 1% | [4]; at 33.0 µM 37% | [4]; [16] 62% | [5]; at 1.2 µM 1% | [5]; at 3.7 µM 2% | [5]; at 11.0 µM 7% | [5]; at 33.0 µM 21% | [6]; [15] -3% | [7]; at 1.2 µM -2% | [7]; at 3.7 µM 2% | [7]; at 11.0 µM 1% | [7]; at 33.0 µM 4% | [8]; [15] 31% | [8]; [16] 51% | [9]; at 1.2 µM -1% | [9]; at 3.7 µM 2% | [9]; [15] 15% | [9]; at 11.0 µM 4% | [9]; at 33.0 µM 48% | [10]; at 1.2 µM -1% | [10]; at 3.7 µM -3% | [10]; at 11.0 µM 0% | [10]; at 33.0 µM 14% | [11]; at 1.2 µM -6% | [11]; at 3.7 µM -2% | [11]; at 11.0 µM 0% | [11]; at 33.0 µM 14% | [12]; at 1.2 µM -2% | [12]; at 3.7 µM -2% | [12]; at 11.0 µM 2% | [12]; at 33.0 µM 45% | [13]; [15] 2% | [14]; at 1.2 µM 0% | [14]; at 3.7 µM 0% | [14]; at 11.0 µM 11% | [14]; at 33.0 µM 67%
